Compound activity (PubChem BioAssay)
Mtb hypoxia rep: PubChem AID 1159583. M. tuberculosis hypoxia-regulated fluorescent reporter, fluorescence. actives 0.1% (n = 300,000). fluorescence inhibition, % (concentration not given with the values); in the data active means fluorescence inhibition mostly above about 23%, no sharp cut-off; inactive means mostly below about 17%
FBA Mtb inh: Mtb FBA enzyme inhibitors, primary screen, biochemical, fluorescence, strain H37Rv; Fructose-bisphosphate aldolase (Mycobacterium tuberculosis (strain ATCC 25618 / H37Rv)), …; purified M. tuberculosis FBA, fluorescence read-out; inhibition, % at 1 µM; actives 2.3% (n = 360,000); in the data active means inhibition above about 27%;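 further: 0% = vehicle and 100% = reference inhibitor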
Target sequence (P9WQA3 whole entry, looked up): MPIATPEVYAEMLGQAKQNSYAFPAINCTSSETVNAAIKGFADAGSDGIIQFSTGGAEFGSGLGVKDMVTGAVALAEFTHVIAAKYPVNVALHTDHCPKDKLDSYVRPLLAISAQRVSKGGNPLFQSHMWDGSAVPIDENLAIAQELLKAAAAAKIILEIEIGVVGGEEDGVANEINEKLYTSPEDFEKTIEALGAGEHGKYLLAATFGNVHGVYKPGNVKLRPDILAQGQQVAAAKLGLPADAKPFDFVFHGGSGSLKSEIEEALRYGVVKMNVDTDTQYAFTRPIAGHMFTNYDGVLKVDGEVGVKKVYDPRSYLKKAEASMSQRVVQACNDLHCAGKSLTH
FadD28 FP inh: inhibitors of FadD28 bisubstrate probe binding, primary screen, biochemical, fluorescence polarization, single point. inhibition, % at 12.5 µM. actives 0.22% (n = 360,000). AID 588549, 2011; in the data active means inhibition above about 8.5%, passing the limit was not always enough
BioA inh: M. tuberculosis BioA enzyme inhibitors, primary screen, biochemical, plate reader, single point, HTS | actives 0.096% (n = 360,000) | purified M. tuberculosis BioA enzyme | inhibition, % at 9.99 µM | 7,8-diaminopelargonic acid synthase BioA (Mycobacterium tuberculosis); in the data active means inhibition above about 40%
GDH-TPI counter: GDH-TPI coupling enzyme inhibitors, primary screen, artefact control for M. tuberculosis FBA inhibitor project, biochemical, absorbance, full deck; GDH-TPI coupled enzyme counterscreen, NADH absorbance; actives 1.2% (n = 360,000); inhibition, % at 4.8 µM; in the data active means inhibition above about 30%;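 further: 0% = DMSO wells and 100% = wells lacking the enzyme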
The depositor's hits bear a star; · = no result shown; + = active, no number. Sampled rows, rich in hits. Any-hit rate of the full collection: about 2.9%.

SMILES	Mtb hypoxia rep	FBA Mtb inh	FadD28 FP inh	BioA inh	GDH-TPI counter
O=C(Nc1cccc2ccccc12)N1CCCN(c2c(Cl)cncc2Cl)CC1	-1	-18	-1	·	-1
CNc1cncc(-c2ccc(C)cc2)n1	·	197*	3	0	15
O=C(/C=C/c1cccs1)Nc1nncs1	9	-6	-3	·	70*
Oc1ccccc1N=Cc1sc2ccccc2c1Cl	37*	-2	-3	·	3
Cc1ccc(-c2nnc(Nc3ccc(C(=O)N(C)C)cc3)c3ccccc23)cc1S(=O)(=O)NC(C)(C)CO	9	-1	-2	·	37*
CC(C)(C)c1ccc(C(=O)/C=C2\NC(=O)CS2)cc1	·	2	-3	0	48*
COCCCN1C(=O)C(=O)/C(=C(/O)c2ccccc2)C1c1ccc(N(C)C)cc1 (stereo not drawn)	-4	5	-1	-2	12
COc1ccc(C(=O)C2CCCN(Cc3cnc(C)s3)C2)cc1OC (stereo not drawn)	7	-2	0	·	0
CCCNC(=O)N1[C@H](CO)[C@H](c2ccc(C3=CCCC3)cc2)[C@@H]1CNC(=O)CC	·	·	·	-4	·
Nc1ccc(-c2nc3ccc(C(=O)O)cc3s2)cc1	4	·	4	·	54*
COCC(=O)Nc1ccc2c(c1)[C@H]1C[C@H](CC(=O)N3CCN(C)CC3)O[C@@H](CO)[C@H]1O2	·	·	·	2	·
CCC(C)N1CCN(C(=O)C2CCN(S(=O)(=O)c3c(C)noc3/C=C/c3ccco3)CC2)CC1 (stereo not drawn)	-4	-1	-3	0	38*
CC[C@H](C)/C=C(C)/C=C/C1=CC2=C(Cl)C(=O)[C@](C)(OC(C)=O)C(=O)C2=CO1	·	5	17*	7	23
C=CCNc1oc(-c2ccc(OC)cc2)nc1C#N	5	127*	-2	-1	8
Cc1cnc(C(=O)Nc2ccc(-n3cnnn3)cc2)cn1	6	2	-2	23	9
Cc1ccc(-c2cnc(-c3ccncc3)o2)cc1	11	+	-3	-3	19
COP(=O)(OC)c1nc(-c2cccc3ccccc23)oc1N1CCCCC1	4	+	-1	2	10
Clc1ccc2c(c1)[C@H]1OCC[C@H]1[C@@H](c1ccco1)N2	·	38*	-2	-1	6
CCc1c(C)c2cc(Cl)c(O)c(CN3CCCCC3)c2oc1=O	2	+	-4	0	2
COc1ccc(CCNc2oc(-c3ccccc3OC)nc2C#N)cc1	10	+	-3	1	18
O=C(O)c1cccc2c1NC(C(=O)O)C1CC(Sc3ccccc3[N+](=O)[O-])C(Cl)C21 (stereo not drawn)	20	-14	55*	8	12
CN(C)CC#Cc1ccc([C@H]2[C@H]3CN(C(=O)Nc4ccc(F)cc4)CCCCN3[C@H]2CO)cc1	·	·	·	3	·
Cc1noc(C)c1S(=O)(=O)Nc1cccc2c1O[C@H](CN(C)C(=O)Nc1ccc(F)cc1)[C@H](C)CN([C@@H](C)CO)C2=O	·	·	·	0	·
Cc1occc1C(=O)NN=Cc1ccccc1[N+](=O)[O-]	8	·	·	·	·
COc1ccc(C)c2sc(N(CCN(C)C)C(=O)/C=C/c3cccs3)nc12	·	0	-3	0	31*
SMILES	Mtb hypoxia rep	FBA Mtb inh	FadD28 FP inh	BioA inh	GDH-TPI counter
CN(C)c1ccc(-c2nc3ccccc3c(=O)[nH]2)cc1	-1	2	-2	·	74*
CC(=O)c1ccc(-c2ccc(/C=C(/Sc3n[nH]c(C)n3)C(=O)O)o2)cc1	2	-17	-1	·	39*
C[C@H](NC(=O)C[C@H]1C[C@H]2c3cc(NC(=O)Cc4ccncc4)ccc3O[C@H]2[C@H](CO)O1)c1ccccc1	·	·	·	-1	·
Cc1ccc(CSc2nnc(-c3cccnc3)o2)cc1	-81	-12	-1	9	-1
C=CCNc1nc(C(=O)OCC(=O)NCc2cccc(Cl)c2)cs1	34*	-1	-3	-3	-3
O=C1C=CC(=O)C2C1C1(Cl)C(Cl)=C(Cl)C2(Cl)C1(Cl)Cl (stereo not drawn)	13	-3	37*	9	-4
CNC[C@H]1OCCCC[C@H](C)Oc2ccc(NS(=O)(=O)c3cccs3)cc2C(=O)N([C@@H](C)CO)C[C@@H]1C	·	·	·	-2	·
O=C(Nc1ccc([N+](=O)[O-])cc1)C1C(c2ccccc2)=C1c1ccccc1	-3	3	0	·	33*
COc1ccc(C(=O)NC2CCc3ccccc32)cc1OC1CCN(C(C)=O)CC1 (stereo not drawn)	5	-1	0	1	2
